# Only some compounds are listed: those with a hit (about 7.3% of all), similar ones and a draw of the others.
# FLuc modulator – firefly luciferase modulation, counter-screen for miR-21 project. Potency, µM (titrated, usually from 57.5 µM), without a hit: at the highest dose activity change, negative = inhibition, hits mostly inhibitors. P08659. purified FLuc, Km substrates, luminescence inhibition. hit rate 6.9% among 360,000. AID 588342;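 note: plate controls were vehicle for no effect and reference inhibitor for full effect; nearly all actives have a fitted effect of over 55% in size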
# Target sequence (P08659 whole entry, looked up): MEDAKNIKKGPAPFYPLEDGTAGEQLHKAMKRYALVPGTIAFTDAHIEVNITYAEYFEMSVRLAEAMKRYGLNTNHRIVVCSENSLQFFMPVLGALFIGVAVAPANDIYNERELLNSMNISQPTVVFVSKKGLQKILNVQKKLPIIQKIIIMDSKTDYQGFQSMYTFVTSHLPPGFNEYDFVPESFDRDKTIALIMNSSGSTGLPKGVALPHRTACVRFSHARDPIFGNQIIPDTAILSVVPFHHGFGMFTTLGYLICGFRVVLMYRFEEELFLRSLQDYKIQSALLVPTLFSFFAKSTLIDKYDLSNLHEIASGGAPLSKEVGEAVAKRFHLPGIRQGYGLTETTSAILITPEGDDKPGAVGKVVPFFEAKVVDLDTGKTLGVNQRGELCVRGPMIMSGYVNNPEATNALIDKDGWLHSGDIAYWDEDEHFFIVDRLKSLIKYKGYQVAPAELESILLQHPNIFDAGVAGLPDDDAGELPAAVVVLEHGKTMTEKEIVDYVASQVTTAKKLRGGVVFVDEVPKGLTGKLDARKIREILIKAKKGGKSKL
#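 Purified P. pyralis luciferase, 10 nM final, with Km-level 10 uM D-luciferin and 10 uM ATP in 50 mM Tris acetate pH 7.5, 10 mM Mg acetate, 0.01% Tween-20, 0.05% BSA; 6-point qHTS titration about 60 µM downward; luminescence read.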
# NPC1 prom act – activators of NPC1 promoter; Huh7 NPC1 promoter luciferase reporter, 24 h; Potency, µM (titrated, usually from 9.22 µM), for the others: at the highest dose activation, most hits filed as activators; hit rate 2.4% among 320,000; note: % of control where 0% means no effect; nearly all actives have a fitted effect of over 60% in size
#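 In 1536-well qHTS, Huh7 cells harboring an NPC1 promoter–luciferase construct received compound for 24 h; activation was quantified by luminescence following luciferase reagent addition.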
# ELG1 genotox – inducers of genotoxicity in HEK293T ELG1-luciferase cells. HEK293T ELG1-luciferase reporter, luminescence, 16 h. Potency, µM (top dose mostly 46 µM), for the others: at the top dose activity change, positive = activation, hits mostly activators. hit rate 1.3% among 330,000; note: % of control where 0% means no effect; nearly all actives have a fitted effect of over 60% in size
#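 After overnight (16 hr) compound treatment at 37 °C, ELG1-luciferase HEK293T cells were lysed with ONE-Glo; luminescence quantified 30 min later at room temperature.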
# KinaseGlo FLuc – Kinase-Glo luciferase inhibition (counter-screen); Potency, µM (doses to about 38.3 µM), for the others: at the top dose activity change, negative = inhibition, usual class: inhibitors; Kinase-Glo luciferase, ATP luminescence, 8 min; hit rate 0.28% among 200,000; note: % is set by controls: 0 for no effect and ±100 for the full control effect; nearly all actives have a fitted effect of over 60% in size
#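 Luminescence was the read-out, taken after 8-minute incubation at ambient temperature. Luciferase turned over luciferin with 10 uM ATP in imidazole pH 7.2 buffer containing KCl, MgCl2, Tween 20 and BSA.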
# Rab9 promoter act – activates the Rab9 promoter. Huh7 Rab9 promoter-luciferase reporter, luminescence, 24 h. Potency, µM (doses to about 9.22 µM), for the others: at the highest dose activation, negative = inhibition, usual class: activators. hit rate 2.8% among 320,000; note: % of control where 0% means no effect; nearly all actives have a fitted effect of over 60% in size
#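 Cells were plated at 1500 per well in reduced-serum medium with 10% FBS and left 2 h. Compound in DMSO was then added for 24 h at 37 °C. Reporter signal was read by luminescence after 10 min with luciferase detection reagent.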
# SMN2 splice up – SMN2 splice variant enhancement; HEK293 SMN2-luciferase splicing reporter, luminescence, 30-36 h; hit rate 2.8% among 210,000; AID 1458; Potency, µM (titrated, usually from 46.1 µM), without a hit: at the highest dose activity change, positive = activation, usual class: activators; note: % of control where 0% means no effect; nearly all actives have a fitted effect of over 55% in size
#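 qHTS luciferase splicing reporter: luminescence rises when SMN2 exon 7 is included in transfected HEK293 cells. Compound exposure lasted 30-36 h at 37C, with 4.5 mM final sodium butyrate as control, followed by a ONE-Glo read.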
# * marks the source's active call; other numbers are inactive results; ? = inconclusive; nt = no result shown. Calls come from the whole dose curve; as a rule, active = well fitted curve in the direction sought with a large enough effect; inconclusive = small, poorly fitted or top-dose-only effect, or another doubt; inactive = no such curve, though single readings can be large; an effect the other way counts as inactive or inconclusive. Potency is the fitted concentration of half-maximal effect.
SMILES,FLuc modulator,NPC1 prom act,ELG1 genotox,KinaseGlo FLuc,Rab9 promoter act,SMN2 splice up
O=c1[nH][nH]cc1C=Nc1ccc(Cl)cc1Cl,7.57µM*,-4.5%,8.8%,8.2%,-1.8%,-3.9%
CC1CN(C2=NC(=O)/C(=C3/C(=O)N(Cc4ccc(F)cc4)c4ccccc43)S2)CC(C)O1 (stereo unspecified),?,-4.2%,-2.5%,nt,2.4%,nt
O=C(CN1CCOCC1)N/N=C/c1cc2ccccc2nc1Cl,2.9%,-0.8%,2.3%,2.8%,-1.5%,14.0%
Cn1c(=O)c2[nH]c(-c3ccccc3O)nc2n(C)c1=O,-16.7%,24.9%,-5.6%,-1.2%,-4.5%,-2.0%
O=C1c2ccccc2C(=O)N1CCC1=CCCCC1,15.1µM*,5.6%,?,-6.0%,10.3%,21.4%
Cn1cccc1/C=N/NC(=O)c1cc(-c2cccs2)nc2ccccc12,13.5µM*,-15.8%,-5.5%,2.8%,-9.3%,0.5%
Clc1ncccc1-c1nnn(-c2ccccc2)n1,2.39µM*,1.12µM*,6.51µM*,nt,1.41µM*,nt
O=C(CN1C(=O)c2ccccc2S1(=O)=O)c1ccc(OC(F)F)cc1,12µM*,-18.1%,-12.4%,nt,-21.4%,nt
C=CCn1c(SCC(=O)c2cc(C)n(CC3CCCO3)c2C)nnc1-c1ccccc1 (stereo unspecified),?,-6.5%,-4.6%,-2.1%,5.2%,-29.5%
COc1nn(-c2ccccc2)c(=O)c(Cl)c1Cl,0.1%,-47.4%,-10.6%,nt,-49.9%,nt
COc1ccc(C(=O)NCC2OCCc3ccccc32)cc1 (stereo unspecified),15.1µM*,29.0%,6.6%,-6.3%,17.2%,-18.1%
Cc1ccsc1/C=C1/SC(N2CCOCC2)=NC1=O,21.3µM*,21.0%,19.9%,?,24.3%,?
Cc1cccc(C)c1NC(=O)CNC(=O)CCCc1c[nH]c2ccccc12,-3.6%,-1.0%,-10.6%,nt,8.2%,nt
CCOC(=O)c1sc(=NC(=O)c2cccc(C)c2)n(C)c1C,?,?,?,-4.7%,2µM*,10µM*
NC(=O)c1sc2nc3c(cc2c1N)CCCCCC3,19µM*,2.51µM*,-0.6%,nt,?,nt
Cc1occc1C(=O)O/N=C(\N)c1ccccc1,1.9µM*,0.447µM*,?,nt,0.447µM*,nt
O=C(NCc1cccs1)c1ccc(Cn2c(SCc3ccccc3)nc3cccnc32)cc1,6.75µM*,nt,nt,nt,nt,nt
Fc1ccc(-[n+]2nc(Nc3ccccc3)sc2-c2cccc(Cl)c2Cl)cc1,0.2%,-1.3%,-2.5%,nt,-0.1%,nt
CC(C)(C)NC(=O)NC(=O)COc1ccccc1C#N,8.49µM*,3.98µM*,1.3µM*,?,1.58µM*,?
Fc1ccc(Nc2ccnc(Nc3ccc(F)cc3)n2)cc1,8.49µM*,?,?,7.8%,?,nt
COc1ccc(/C=N/NC(=O)c2cc(-c3cccnc3)nc3ccccc23)c(OC)c1,-14.1%,0.8%,0.3%,-3.4%,-5.7%,-26.7%
CC1Oc2ccccc2C=C1/C=N/NC(=O)[C@@H](C)NC(=O)OC(C)(C)C (stereo partly specified),-22.3%,-3.0%,-7.0%,nt,0.4%,nt
Cc1c(NC(=O)c2ccc3c(c2)OCO3)cccc1-c1nc2ncccc2o1,?,-1.6%,2.6%,-7.7%,-0.6%,-25.8%
COc1ccc(NC(=O)CSc2ccccc2)c(OC)c1,26.9µM*,?,15.3%,-3.9%,3.98µM*,22.4µM*
COc1ccc(-c2noc(-c3cc(Cl)ccc3Cl)n2)cc1OC,4.6%,16.0%,3.0%,4.1%,11.5%,-7.2%
SMILES,FLuc modulator,NPC1 prom act,ELG1 genotox,KinaseGlo FLuc,Rab9 promoter act,SMN2 splice up
O=C(Nc1cccc(-c2cn3cccnc3n2)c1)c1ccc2c(c1)OCO2,12µM*,25.2%,0.4%,-3.3%,16.9%,-10.6%
Cc1ccc(C2=NNC(=Nc3ccc(F)cc3)SC2)cc1,16.9µM*,29.6%,-0.7%,0.1%,17.9%,-1.2%
O=C(Nc1ccc(Cl)cc1)Nc1cccnc1,12µM*,25.0%,?,11.2%,?,16.0%
NC(=O)C1CCN(C(=O)CN2C(=O)c3ccccc3S2(=O)=O)CC1,5.3%,2.2%,2.9%,-0.4%,-1.9%,-14.1%
O=C(Cn1c(=O)oc2cc(S(=O)(=O)N3CCCC3)ccc21)Nc1ccc(OC(F)(F)F)cc1,-13.5%,nt,nt,nt,nt,nt
COc1cccc(NC(=O)Nc2ccncc2)c1,?,-1.1%,-2.3%,-6.4%,18.2%,nt
O=S(=O)(Nc1nc2ccccc2nc1Nc1ccc(N2CCOCC2)cc1)c1cc(Cl)ccc1Cl,15.1µM*,-5.3%,-3.6%,3.0%,-7.8%,-71.9%
CCc1ccc(NC(=O)/C(C#N)=C/c2cc3ccc(C)cc3nc2N2CCOCC2)cc1,-1.3%,-2.2%,5.8%,-2.0%,-6.1%,-28.1%
COc1ccc(-c2noc(-c3ccccc3C(=O)Nc3cccnc3)n2)cc1,13.5µM*,15.5%,-8.7%,-0.4%,28.7%,4.7%
COc1cc(C=O)ccc1Oc1cnccn1,1.4%,-5.2%,0.7%,-1.0%,-1.2%,-5.6%
CN1C(=O)/C(=C2\SC(N)=NC2=O)c2ccccc21,1.6%,-4.0%,6.7%,-1.4%,-2.6%,-23.6%
Cc1ccc(N(CC(=O)NC2CCCC2)C(=O)CCC(=O)Nc2ccccn2)cc1,0.0%,-4.4%,0.8%,nt,-1.8%,nt
Cc1ccc(-n2ncc3c2ncn2c(C)nnc32)cc1C,5.36µM*,2.51µM*,?,-19.6%,2µM*,?
O=C(O)c1ccccc1C(=O)c1ccc(Sc2ccc(Cl)cc2)c([N+](=O)[O-])c1,-8.1%,-3.6%,-4.6%,nt,-5.0%,nt
Cc1nc2cc(-c3cccc(Cl)c3)nn2c(N2CCN(C(=O)c3ccco3)CC2)c1C,16.9µM*,-2.2%,-0.5%,14.2%,2.5%,-4.6%
COc1cc(C(=O)Nc2cccc3cccnc23)cc(OC)c1OC,-9.4%,0.8%,-7.8%,-1.7%,-6.2%,-6.8%
O=C(Nc1ccc2c(c1)OCO2)c1cnc(Cl)c(Cl)c1,7.57µM*,?,16.9%,nt,3.55µM*,nt
Cc1nc2ccc(C(=O)Nc3ccccc3Cl)cc2s1,16.9µM*,2.51µM*,?,nt,1.12µM*,nt
CN=c1scc(C)n1/N=C/c1cc(Br)c(O)c(OC)c1,16.9µM*,1.7%,1.5%,-1.8%,25.8%,?
COc1ccc2c(c1)CCc1c(C(=O)Nc3ccc(OC)cc3OC)noc1-2,-6.1%,nt,nt,nt,nt,8.0%
CCN(CC)C(=O)Oc1ccc2c(=O)c(-c3ccc(OC)cc3)coc2c1,8.49µM*,1.78µM*,0.7%,-2.5%,?,-11.6%
Cc1ccc2nc(Cl)c(/C=N/Nc3ccc(C(=O)O)cc3)cc2c1,0.0675µM*,0.316µM*,?,nt,0.447µM*,nt

# Compound activity deposited in PubChem by National Center for Advancing Translational Sciences (NCATS).
